In the supplement of paper PMC10981050:
Where “and” joins values, the source holds several entries; their conditions need not be identical. Equal entries are not always repeated. Structures can show the parent of a compound that is named as a salt.

How the values were obtained:
Test in all cases: cell viability relative to vehicle control; higher = less cytotoxic
Settings in all cases: 10 µM
K562 = test system: K562
How it was run: (§1)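 Four leukaemia lines, as CRISPR-edited mutant clones and isogenic wild-type clones, were tested against Selleck bioactive, kinase and epigenetic probe libraries after removal of identity-inconsistent compounds. Cells were exposed to a single 10 µM dose for 48 h, and CellTiter-Glo luminescence was then read. Viability was calculated relative to the on-plate vehicle control.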

MARIMO = test system: MARIMO
How it was run: as §1

MOLM14 = test system: MOLM14
How it was run: as §1

OCI-AML2 = test system: OCI-AML2
How it was run: as §1

| SMILES | cell viability (K562; SRSF2 genotype: SRSF2 P95H/wt) | cell viability (K562; SRSF2 genotype: SRSF2 wt/wt) [%] | cell viability (MARIMO; SRSF2 genotype: SRSF2 P95H/wt) [%] | cell viability (MARIMO; SRSF2 genotype: SRSF2 wt/wt) [%] | cell viability (MOLM14; SRSF2 genotype: SRSF2 P95H/wt) [%] | cell viability (MOLM14; SRSF2 genotype: SRSF2 wt/wt) [%] | cell viability (OCI-AML2; SRSF2 genotype: P95H/wt) [%] | cell viability (OCI-AML2; SRSF2 genotype: wt/wt) [%] |
| --- | --- | --- | --- | --- | --- | --- | --- | --- |
| C=C(CCC=C(C)C)[C@H]1CC[C@]2(C)[C@@H]1[C@H](O)C[C@@H]1[C@@]3(C)CC[C@H](O[C@@H]4O[C@H](CO)[C@@H](O)[C@H](O)[C@H]4O[C@@H]4O[C@H](CO)[C@@H](O)[C@H](O)[C@H]4O)C(C)(C)[C@@H]3CC[C@]12C [Ginsenoside Rk1] | 107% and 97.8% | 107 | 105 | 104 | 108 | 104 | 100 | 104 |
| Cn1cc(C(=O)Nc2ccc3c(c2)OCCO3)c2ccccc2c1=O | 88.4% and 81.6% | 81.2 | 80.4 | 83.5 | 84.3 | 82.8 | 80.3 | 95.8 |
| CN(C/C=C/C#CC(C)(C)C)Cc1cccc2ccccc12 [Terbinafine] | 99.7% and 97.5% | 103 | 96.2 | 108 | 104 | 105 | 105 | 110 |
| c1ccc(-c2nn3c(c2-c2ccnc4cc(OCCN5CCOCC5)ccc24)CCC3)nc1 | 104% and 111% | 97.1 | 106 | 120 | 105 | 110 | 108 | 117 |
| CCS(=O)(=O)N1CC(CC#N)(n2cc(-c3ncnc4[nH]ccc34)cn2)C1 | 110% and 106% | 108 | 111 | 115 | 106 | 109 | 84.7 | 92.9 |
| CC(C)c1cc2c(c(O)c1O)[C@@]13CCCC(C)(C)[C@@H]1C[C@@H]2OC3=O [Carnosol] | 43.3% and 33.8% | 61.7 | 4.39 | 0.77 | 6.11 | 5.25 | 5.94 | 1.96 |
| Cc1c[nH]c(=O)[nH]c1=O [Thymine] | 99.9% and 101% | 96.8 | 101 | 95.1 | 109 | 102 | 106 | 101 |
| Cc1ccc(NC(=O)Nc2cc(C(F)(F)F)ccc2F)cc1Nc1ccc2c(c1)NC(=O)/C2=C\c1ccc[nH]1 | 75.2% and 70.9% | 62.1 | 84.4 | 92.2 | 86.5 | 94.4 | 74.4 | 70.1 |
| O=C(c1ccc(F)cc1)N1CCCC(c2nc(-c3ccc(F)cc3)no2)C1 (configuration not stated) | 75.7% and 78.6% | 76.6 | 66 | 73.9 | 80.1 | 84.1 | 64.8 | 72.7 |
| CN/C(=N\CCSCc1nc[nH]c1C)NC#N [Cimetidine (Tagamet)] | 102% and 100% | 98.8 | 102 | 106 | 101 | 102 | 105 | 104 |
| O=C(c1ccc(F)cc1)C1CCN(CCn2c(=O)[nH]c3ccccc3c2=O)CC1 [Ketanserin (Vulketan Gel)] | 98.1% and 104% | 103 | 102 | 106 | 107 | 107 | 105 | 109 |
| CC(=O)Nc1cccc2c1c(Sc1ccc(Cl)cc1)c(C)n2CC(=O)O | 108% and 110% | 100 | 108 | 112 | 105 | 106 | 101 | 108 |
| COc1cccc2c1c(O)c(C(=O)N(C)c1ccc(C(F)(F)F)cc1)c(=O)n2C [Tasquinimod] | 108% and 106% | 99.1 | 109 | 116 | 106 | 106 | 101 | 110 |
| CCCCCCCCCCCCCC(=S)NCCCC[C@H](NC(=O)OCc1ccccc1)C(=O)Nc1ccccc1 [Thiomyristoyl] | 82.1% and 77.7% | 81.9 | 81.4 | 97.3 | 82 | 83.8 | 90.2 | 86.3 |
| Fc1cc(-c2cccc3ncc(-c4cnn(C5CCNCC5)c4)nc23)cc(F)c1CN1CCOCC1 | 3.45% and 6.22% | 7.58 | 31.9 | 5.4 | 0.59 | 0.69 | 0.94 | 2.89 |
| C=C[C@](C)(O)CC[C@@H]1[C@@]2(C)CCCC(C)(C)[C@@H]2CC[C@@]1(C)O [Sclareol] | 93.2% and 93.5% | 95.6 | 94.5 | 94.3 | 106 | 103 | 89.2 | 85.1 |
| CCN(CC)CCOc1ccc(C(=C(Cl)c2ccccc2)c2ccccc2)cc1 [Clomifene citrate (Serophene)] | 37.2% and 36.3% | 62.6 | 57.2 | 61.7 | 50.8 | 60.9 | 54.5 | 52.3 |
| COc1ccc(CCNCc2ccc(OCc3ccc(Cl)nc3)c(OC)c2)cc1OC | 85.6% and 95.4% | 89.8 | 87.4 | 95.2 | 91.9 | 99.9 | 91.4 | 83.5 |
| N#CC[C@H](C1CCCC1)n1cc(-c2ncnc3[nH]ccc23)cn1 | 87.3% and 90% | 97.7 | 78 | 91 | 68.8 | 82.6 | 60.7 | 57.9 |
